Chronic BCR inh: qHTS Assay to Find Inhibitors of Chronic Active B-Cell Receptor Signaling. AID 493014, 2011. 340,000 compounds, 0.05% hits. Potency, µM (highest dose often 46.1 µM), for the others: top-dose activity change, negative = inhibition, hits mostly inhibitors. ABC-DLBCL IkBa-CBG/CBR reporter, luminescence ratio, 4 h; active = well fitted inhibition curve with a large enough effect in the signal ratio, with a control signal flat, not every such curve was filed as active; inconclusive = small, poorly fitted or top-dose-only effect, or effect the other way, or a change in a side signal; the % refers to the signal ratio;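 note: plate controls were basal doxycycline-induced cells for no effect and cells given 10 µM MG132 for full effect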
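Compounds up to 46 uM were incubated four hours with TMD8 cells whose green CBG68 luciferase is fused to IkappaBalpha; red CBR luminescence normalised the signal, and concentration-effect curves were fitted to fusion, red and ratio data.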
uPA generation: qHTS for Inhibitors of Cell Surface uPA Generation. cell surface uPA generation assay, qHTS. Potency, µM (highest dose often 38.3 µM), for inactives: top-dose activity change, negative = inhibition, hits mostly inhibitors. 330,000 compounds, 0.31% hits. AID 540303, 2011; active = well fitted inhibition curve with a large enough effect; inconclusive = small, poorly fitted or top-dose-only effect; inactive = no such curve, though single readings can be large or run the other way; tested in mouse RAW 264.7 cells; note: % is set by controls: 0 for no effect and ±100 for the full control effect; nearly all actives have a fitted effect of over 55% in size
Integrin act MD: qHTS for Activators of Integrin-Mediated Alleviation for Muscular Dystrophy. alpha7betagal myoblasts, beta-gal FDG fluorescence, 48 h. Potency, µM (titrated, usually from 38.3 µM), inactives show at the top dose activation, usual class: activators. 350,000 compounds, 0.064% hits;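 note: 100% = response of the positive control SU9516; nearly all actives have a fitted effect of over 60% in size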
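Alpha7betagal+/- myoblasts (passage 13) were plated 16-24 hr, then exposed to compounds (1:260 dilution of DMSO stock) for 48 hours at 37C. After MPER lysis, β-galactosidase reporter activity was read as FDG fluorescence (ex 480/em 540) after 30 minutes.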
Mito fusion act: qHTS Assay for Small Molecule Inhibitors of Mitochondrial Division or Activators of Mitochondrial Fusion; 320,000 compounds, 0.23% hits; Potency, µM (series often up to 46.1 µM), without a hit: top-dose growth rescue (activation), actives largely listed as activators; S. cerevisiae fusion-defective mutant growth rescue, CellTiterGlo 48 h; note: % of control where 0% means no effect; nearly all actives have a fitted effect of over 45% in size
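Read-out: ATP-based luminescence (CellTiterGlo, 10 min ambient) reporting growth of fusion-defective ts yeast after 48 hours at 37C on glycerol/ethanol YPEG medium in the presence of compound.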
VP16 counter: VP16 counterscreen qHTS for inhibitors of ROR gamma transcriptional activity; Potency, µM (titrated, usually from 53.6 µM), without a hit: at the top dose activity, negative = inhibition, most hits filed as inhibitors; AID 2546, 2010; 310,000 compounds, 3.5% hits; Drosophila S2 Gal4-VP16 UAS-luciferase, luminescence, 20 h;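 note: Gal4-VP16 expression switched on by copper sulfate through the metallothionein promoter; % is set by controls: 0 for no effect and ±100 for the full control effect; nearly all actives have a fitted effect of over 50% in size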
RORgamma inh: qHTS for inhibitors of ROR gamma transcriptional activity; Nuclear receptor ROR-gamma (Mus musculus), P51450; Drosophila S2 Gal4-RORgamma UAS-luciferase reporter, 20 h; Potency, µM (titrated, usually from 53.6 µM), for the others: at the top dose activity change, negative = inhibition, usual class: inhibitors; 310,000 compounds, 5.4% hits; AID 2551, 2010; note: % is set by controls: 0 for no effect and ±100 for the full control effect; nearly all actives have a fitted effect of over 60% in size
Target sequence (P51450 whole entry, looked up, the tested form may be a part): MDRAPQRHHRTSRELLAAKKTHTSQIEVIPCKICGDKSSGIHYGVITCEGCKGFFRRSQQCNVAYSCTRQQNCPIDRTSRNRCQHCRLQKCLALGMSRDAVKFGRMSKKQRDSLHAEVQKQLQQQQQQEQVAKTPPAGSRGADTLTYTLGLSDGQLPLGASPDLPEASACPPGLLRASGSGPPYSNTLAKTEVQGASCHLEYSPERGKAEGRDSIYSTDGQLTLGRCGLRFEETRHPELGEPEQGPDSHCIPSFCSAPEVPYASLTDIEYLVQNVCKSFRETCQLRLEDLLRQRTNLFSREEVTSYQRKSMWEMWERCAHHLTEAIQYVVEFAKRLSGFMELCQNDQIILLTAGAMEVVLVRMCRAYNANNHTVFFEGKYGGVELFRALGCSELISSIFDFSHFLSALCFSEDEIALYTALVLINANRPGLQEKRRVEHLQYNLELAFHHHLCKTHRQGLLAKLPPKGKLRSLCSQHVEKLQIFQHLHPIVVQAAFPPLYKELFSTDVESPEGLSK
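Stable Schneider cell line, Gal4 DNA-binding domain fused to ROR gamma, UAS-luciferase. Cmpd 1 hr RT → CuSO4 700 uM final → 20 hr RT → luciferase reagent 10 min → luminescence.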
* hit, by the source's call; [ ] = dose if it differs, or a comment. A selection: hits, their analogues and other compounds. The true share with any hit is near 5.5%. Unless noted, calls come from the whole dose curve; as a rule, active = well fitted curve in the direction sought with a large enough effect; inconclusive = small, poorly fitted or top-dose-only effect, or another doubt; inactive = no such curve, though single readings can be large; an effect the other way counts as inactive or inconclusive. Potency is the fitted concentration of half-maximal effect.

What do the screens show for `Cc1cccc(OCCCc2c(C)n[nH]c2C)c1`?
Chronic BCR inh: inconclusive; Integrin act MD: -21.6%[7.66 µM]; Mito fusion act: -9.0%; VP16 counter: -1.5%; RORgamma inh: 11.2µM*

How did Fc1cccc(CO/N=C/c2c(-c3ccccc3)nc3ccc(Cl)cn23)c1 do in these assays?
Chronic BCR inh: 2.1%; uPA generation: -4.9%; Integrin act MD: 35.6%; Mito fusion act: 2.6%; VP16 counter: 8.3%; RORgamma inh: 4.6%

What do the screens show for `Cc1ccc(-n2nnc(-c3cccnc3)n2)cc1`?
uPA generation: inconclusive; Integrin act MD: 8.0%

How did CC(C(=O)O)c1ccc(C(=O)c2ccccc2)s1 (centres undefined) do in these assays?
Chronic BCR inh: -13.7%; uPA generation: 1.1%; Mito fusion act: -0.7%

How did O=c1c2cccnc2[nH]c(=S)n1Cc1ccccc1 do in these assays?
Chronic BCR inh: -10.3%; uPA generation: -3.3%; Integrin act MD: -26.7%; Mito fusion act: -2.2%; VP16 counter: 3.98µM*; RORgamma inh: 10µM*

Results for CCn1c(CCNC(=O)c2ccco2)nc2ccccc21 ?
Chronic BCR inh: inconclusive; uPA generation: 1.4%; Integrin act MD: 6.8%; Mito fusion act: 0.4%; VP16 counter: -5.0%; RORgamma inh: 21.7%

What do the screens show for `CCOC(=O)C(=O)Nc1nc(-c2ccccc2)c(-c2ccccc2)o1`?
Chronic BCR inh: -0.1%; uPA generation: 0.5%; Integrin act MD: 0.0%; Mito fusion act: -3.7%; VP16 counter: -15.5%; RORgamma inh: 20µM*

Results for CCCn1c(NC(=O)c2ccccc2)nc2ccccc21 ?
Chronic BCR inh: inconclusive; uPA generation: -3.3%; Integrin act MD: -34.8%; Mito fusion act: 3.0%; VP16 counter: 1.78µM*; RORgamma inh: 0.794µM*

What do the screens show for `CCc1ccccc1NC(=O)c1cc(S(=O)(=O)N2CCCc3ccccc32)ccc1F`?
Chronic BCR inh: -4.5%

How did COCCSc1ccccc1C(=O)Nc1ccncc1 do in these assays?
Chronic BCR inh: -20.0%; uPA generation: 4.6%; Integrin act MD: 21.9%; Mito fusion act: -3.6%; VP16 counter: -0.4%; RORgamma inh: -21.2%

Results for Cc1cc(O)c(Oc2cc(C)cc(O)c2O)c(O)c1 ?
Chronic BCR inh: 16.5%; uPA generation: inconclusive; Integrin act MD: -23.3%; Mito fusion act: -0.1%; VP16 counter: inconclusive; RORgamma inh: 17.8µM*

What do the screens show for `O=c1oc2ccccc2c(O)c1C=NCc1ccccn1`?
Chronic BCR inh: inconclusive; uPA generation: -3.9%; Integrin act MD: 11.9%; Mito fusion act: -3.9%; VP16 counter: 1µM*; RORgamma inh: 0.562µM*

How did Cc1cc(C(=O)N/N=C/C=C/c2ccccc2)c(C)o1 do in these assays?
Chronic BCR inh: inconclusive; uPA generation: -6.4%; Integrin act MD: 1.6%; Mito fusion act: -7.1%; VP16 counter: 11.2µM*; RORgamma inh: 7.94µM*

Results for COc1ccc(NC(=S)N(Cc2ccccn2)Cc2ccccc2Cl)cc1 ?
Chronic BCR inh: 3.6%; uPA generation: 1.9%; Integrin act MD: -1.2%; Mito fusion act: 10.6%; VP16 counter: -14.8%[10 µM]; RORgamma inh: 5.62µM*

Results for COc1ccc(C#CC2C=CC(OC(C)=O)C(COC(C)=O)O2)cc1 (centres undefined) ?
VP16 counter: -0.8%[10 µM]; RORgamma inh: -1.9%[10 µM]

What do the screens show for `O=C(COc1ccccc1)Nc1ncccn1`?
Chronic BCR inh: 17.8%; uPA generation: 2.3%; Integrin act MD: 44.5%; Mito fusion act: -1.0%; VP16 counter: 4.5%; RORgamma inh: 38.1%
